# Key:
# Experiment in all cases: DAPPL (digital affinity profiling via proximity ligation, sequencing); 10 mM Tris-HCl pH 7.5, 50 mM NaCl, 1 mM DTT, 4% glycerol, room temperature, 30 min; GST-TFs on glutathione beads, 16-mer random dsDNA library, 0.1% formaldehyde crosslink after washing; high values mean tight binding
# [1] = biological target: T1, FEV (Homo sapiens, UniProt Q99581 1-238); conditions: protein: recombinant; tags: N-terminal GST; dsDNA, one strand shown
# T1 sequence: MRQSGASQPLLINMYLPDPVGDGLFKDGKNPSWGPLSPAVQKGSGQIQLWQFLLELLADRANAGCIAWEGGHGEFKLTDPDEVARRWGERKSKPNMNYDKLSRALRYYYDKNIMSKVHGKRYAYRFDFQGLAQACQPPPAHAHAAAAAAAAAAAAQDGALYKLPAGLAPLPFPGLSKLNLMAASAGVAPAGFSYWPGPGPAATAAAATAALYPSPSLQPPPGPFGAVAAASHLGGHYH
# Procedure, shortened: (§1)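 Pools of DNA-barcoded human transcription factors, expressed in yeast as GST fusions on glutathione beads and combined with a tag-only sample, were incubated with 200 nmole of a 16-mer random double-stranded DNA library. Incubation took 30 min at room temperature in Tris/NaCl/DTT/glycerol buffer and was followed by washing, 0.1% formaldehyde crosslinking, proximity ligation (BsaI/T4 ligase, 1 h, 37 °C), PCR amplification and sequencing on an Illumina NextSeq500. Binding signal is the ratio of a hexamer's read frequency for a factor to its frequency for the tag-only sample.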
# [2] = biological target: ETV5 (Homo sapiens, UniProt P41161 1-510); conditions: protein: recombinant; tags: N-terminal GST; dsDNA, one strand shown
# Sequence of ETV5 (P41161 whole entry): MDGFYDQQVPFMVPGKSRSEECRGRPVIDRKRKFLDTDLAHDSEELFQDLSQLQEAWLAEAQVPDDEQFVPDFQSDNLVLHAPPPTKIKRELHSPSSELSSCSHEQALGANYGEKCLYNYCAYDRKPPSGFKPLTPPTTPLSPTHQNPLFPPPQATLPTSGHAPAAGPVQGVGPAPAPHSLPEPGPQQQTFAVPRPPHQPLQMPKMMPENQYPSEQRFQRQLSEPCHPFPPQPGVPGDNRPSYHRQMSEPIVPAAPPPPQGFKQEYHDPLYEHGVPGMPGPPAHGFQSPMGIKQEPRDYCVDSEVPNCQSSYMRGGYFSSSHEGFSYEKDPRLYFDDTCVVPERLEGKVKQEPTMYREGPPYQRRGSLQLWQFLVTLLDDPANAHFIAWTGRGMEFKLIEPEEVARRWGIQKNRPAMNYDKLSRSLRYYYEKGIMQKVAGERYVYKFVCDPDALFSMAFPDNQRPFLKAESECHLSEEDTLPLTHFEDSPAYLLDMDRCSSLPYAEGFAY
# Procedure, shortened: as §1
# [3] = biological target: HSF1 (Homo sapiens, UniProt Q00613 1-529); conditions: protein: recombinant; tags: N-terminal GST; chain copies: 3; dsDNA, one strand shown
# Sequence of HSF1 (Q00613 whole entry): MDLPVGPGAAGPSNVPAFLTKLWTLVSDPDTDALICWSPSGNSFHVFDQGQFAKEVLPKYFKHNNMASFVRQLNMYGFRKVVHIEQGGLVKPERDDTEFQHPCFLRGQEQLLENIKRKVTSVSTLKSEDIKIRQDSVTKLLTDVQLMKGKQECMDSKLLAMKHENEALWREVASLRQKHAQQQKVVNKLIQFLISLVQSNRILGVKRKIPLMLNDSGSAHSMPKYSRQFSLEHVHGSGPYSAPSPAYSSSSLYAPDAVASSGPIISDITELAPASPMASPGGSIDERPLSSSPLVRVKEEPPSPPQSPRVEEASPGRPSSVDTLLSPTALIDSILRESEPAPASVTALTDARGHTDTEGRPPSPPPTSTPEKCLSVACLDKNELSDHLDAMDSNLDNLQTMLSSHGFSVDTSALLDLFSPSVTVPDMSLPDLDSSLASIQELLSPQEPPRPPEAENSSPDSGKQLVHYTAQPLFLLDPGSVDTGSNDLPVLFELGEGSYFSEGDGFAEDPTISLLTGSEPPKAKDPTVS
# Procedure, shortened: as §1
# [4] = biological target: T2, SPIC (Homo sapiens, UniProt Q8N5J4 1-248); conditions: protein: recombinant; tags: N-terminal GST; dsDNA, one strand shown
# T2 sequence: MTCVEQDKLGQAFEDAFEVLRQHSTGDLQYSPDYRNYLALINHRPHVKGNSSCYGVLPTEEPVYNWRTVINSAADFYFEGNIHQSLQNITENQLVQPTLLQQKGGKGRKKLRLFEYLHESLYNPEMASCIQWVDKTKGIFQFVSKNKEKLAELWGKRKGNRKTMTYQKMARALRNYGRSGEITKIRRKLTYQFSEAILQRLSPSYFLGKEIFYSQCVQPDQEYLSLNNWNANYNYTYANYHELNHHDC
# Procedure, shortened: as §1
# [5] = biological target: ELF4 (Homo sapiens, UniProt Q99607 1-663); conditions: protein: recombinant; tags: N-terminal GST; dsDNA, one strand shown
# Sequence of ELF4 (Q99607 whole entry): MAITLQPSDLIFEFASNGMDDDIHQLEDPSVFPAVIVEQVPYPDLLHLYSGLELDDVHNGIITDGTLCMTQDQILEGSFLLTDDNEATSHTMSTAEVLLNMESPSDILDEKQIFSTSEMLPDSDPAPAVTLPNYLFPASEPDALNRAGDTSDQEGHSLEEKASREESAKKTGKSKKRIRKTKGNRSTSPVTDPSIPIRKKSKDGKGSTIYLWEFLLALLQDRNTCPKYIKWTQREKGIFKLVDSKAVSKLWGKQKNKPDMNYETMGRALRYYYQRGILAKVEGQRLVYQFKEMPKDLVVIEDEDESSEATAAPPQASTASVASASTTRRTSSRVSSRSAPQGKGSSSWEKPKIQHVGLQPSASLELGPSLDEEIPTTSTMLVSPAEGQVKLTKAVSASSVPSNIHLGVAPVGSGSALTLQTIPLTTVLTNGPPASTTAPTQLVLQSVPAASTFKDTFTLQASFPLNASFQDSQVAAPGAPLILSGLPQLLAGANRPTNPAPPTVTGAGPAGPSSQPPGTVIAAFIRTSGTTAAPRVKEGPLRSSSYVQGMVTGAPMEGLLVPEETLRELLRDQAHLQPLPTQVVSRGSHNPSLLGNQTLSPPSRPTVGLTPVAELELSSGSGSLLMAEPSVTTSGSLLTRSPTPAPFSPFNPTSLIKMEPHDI
# Procedure, shortened: as §1
# [6] = biological target: T3, ELK4 (Homo sapiens, UniProt P28324-2 1-405); conditions: protein: recombinant; tags: N-terminal GST; dsDNA, one strand shown
# T3 sequence: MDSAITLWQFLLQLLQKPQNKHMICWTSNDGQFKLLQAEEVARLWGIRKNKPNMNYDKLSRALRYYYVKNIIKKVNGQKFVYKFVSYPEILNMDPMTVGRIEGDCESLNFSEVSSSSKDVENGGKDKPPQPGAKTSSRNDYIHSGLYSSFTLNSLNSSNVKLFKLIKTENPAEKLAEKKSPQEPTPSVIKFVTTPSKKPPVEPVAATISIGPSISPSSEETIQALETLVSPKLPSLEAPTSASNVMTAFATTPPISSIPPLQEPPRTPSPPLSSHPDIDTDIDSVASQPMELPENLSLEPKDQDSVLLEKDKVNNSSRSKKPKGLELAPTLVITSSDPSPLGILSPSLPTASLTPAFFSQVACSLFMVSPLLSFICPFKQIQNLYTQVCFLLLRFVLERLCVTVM
# Procedure, shortened: as §1
# [7] = biological target: T4, ETV2 (Homo sapiens, UniProt O00321 1-342); conditions: protein: recombinant; tags: N-terminal GST; dsDNA, one strand shown
# T4 sequence: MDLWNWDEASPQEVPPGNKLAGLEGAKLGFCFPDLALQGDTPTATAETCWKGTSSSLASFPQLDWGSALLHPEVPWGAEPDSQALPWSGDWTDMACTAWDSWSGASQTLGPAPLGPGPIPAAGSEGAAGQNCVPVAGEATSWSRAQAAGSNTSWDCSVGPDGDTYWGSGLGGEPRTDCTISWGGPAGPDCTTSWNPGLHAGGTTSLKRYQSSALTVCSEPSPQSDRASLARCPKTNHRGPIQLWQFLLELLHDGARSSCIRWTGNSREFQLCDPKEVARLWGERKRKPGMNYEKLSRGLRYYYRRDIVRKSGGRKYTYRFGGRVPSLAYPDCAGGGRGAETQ
# Procedure, shortened: as §1
# [8] = biological target: T5, ELF3 (Homo sapiens, UniProt P78545 1-371); conditions: protein: recombinant; tags: N-terminal GST; dsDNA, one strand shown
# T5 sequence: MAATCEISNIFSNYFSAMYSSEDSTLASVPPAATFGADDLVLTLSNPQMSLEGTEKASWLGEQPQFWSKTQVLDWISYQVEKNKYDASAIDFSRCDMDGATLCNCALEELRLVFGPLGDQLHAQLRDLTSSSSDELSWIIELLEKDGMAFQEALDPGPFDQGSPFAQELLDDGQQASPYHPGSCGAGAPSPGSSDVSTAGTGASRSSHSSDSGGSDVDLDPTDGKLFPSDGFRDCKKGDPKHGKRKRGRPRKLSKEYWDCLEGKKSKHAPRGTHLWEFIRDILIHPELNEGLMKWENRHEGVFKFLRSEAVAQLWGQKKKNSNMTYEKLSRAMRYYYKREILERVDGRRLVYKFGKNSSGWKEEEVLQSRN
# Procedure, shortened: as §1
# [9] = biological target: CRX (Homo sapiens, UniProt O43186 1-299); conditions: protein: recombinant; tags: N-terminal GST; dsDNA, one strand shown
# Sequence of CRX (O43186 whole entry): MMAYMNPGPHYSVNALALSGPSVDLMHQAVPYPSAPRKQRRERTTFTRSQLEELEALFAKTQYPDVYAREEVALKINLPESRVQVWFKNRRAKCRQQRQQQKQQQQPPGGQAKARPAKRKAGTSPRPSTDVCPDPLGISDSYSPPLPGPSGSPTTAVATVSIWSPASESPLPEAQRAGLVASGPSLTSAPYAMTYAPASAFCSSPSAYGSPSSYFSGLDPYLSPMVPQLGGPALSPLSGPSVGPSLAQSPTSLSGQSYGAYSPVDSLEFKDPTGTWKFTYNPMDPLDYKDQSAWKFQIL
# Procedure, shortened: as §1
# [10] = biological target: ETV1 (Homo sapiens, UniProt P50549 1-477); conditions: protein: recombinant; tags: N-terminal GST; dsDNA, one strand shown
# Sequence of ETV1 (P50549 whole entry): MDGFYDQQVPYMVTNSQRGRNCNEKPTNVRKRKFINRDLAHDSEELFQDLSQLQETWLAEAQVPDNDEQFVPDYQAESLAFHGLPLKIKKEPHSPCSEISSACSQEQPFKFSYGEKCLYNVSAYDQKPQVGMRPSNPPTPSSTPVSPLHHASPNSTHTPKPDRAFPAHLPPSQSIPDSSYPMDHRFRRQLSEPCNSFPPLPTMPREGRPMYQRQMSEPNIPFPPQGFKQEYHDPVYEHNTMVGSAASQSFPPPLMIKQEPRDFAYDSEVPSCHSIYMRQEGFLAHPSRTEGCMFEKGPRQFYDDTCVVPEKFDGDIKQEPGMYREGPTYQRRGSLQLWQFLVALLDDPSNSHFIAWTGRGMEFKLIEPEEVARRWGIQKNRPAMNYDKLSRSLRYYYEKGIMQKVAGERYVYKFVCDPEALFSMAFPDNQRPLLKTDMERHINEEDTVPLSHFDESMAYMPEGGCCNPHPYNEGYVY
# Procedure, shortened: as §1
sequence,measurement,setting,value
CCGTTC,binding signal,[1],"1.48 fold enrichment (6-mer frequency, TF over GST control)"
same,binding signal,[2],"1.43 fold enrichment (6-mer frequency, TF over GST control)"
same,binding signal,[3],"1.18 fold enrichment (6-mer frequency, TF over GST control)"
same,binding signal,[4],"1.32 fold enrichment (6-mer frequency, TF over GST control)"
same,binding signal,[5],"1.37 fold enrichment (6-mer frequency, TF over GST control)"
same,binding signal,[6],"1.23 fold enrichment (6-mer frequency, TF over GST control)"
same,binding signal,[7],"1.4 fold enrichment (6-mer frequency, TF over GST control)"
same,binding signal,[8],"1.36 fold enrichment (6-mer frequency, TF over GST control)"
same,binding signal,[9],"1.11 fold enrichment (6-mer frequency, TF over GST control)"
same,binding signal,[10],"1.27 fold enrichment (6-mer frequency, TF over GST control)"
